Outcome and AC50 data for 16 compounds are collected here from PubChem BioAssay (EPA / NIEHS).

SMILES strings stand for the structures. Results filed as inconclusive are left out. Active and inactive are the calls of the source. How the source made its calls: active means hit-call score of the fitted dose curve at least 0.9, where 1 is the maximum; inconclusive means response in the unintended direction; inactive means score below 0.9.

The target in experiment [1] is Tyrosine-protein phosphatase non-receptor type 13 (Homo sapiens) (UniProt Q12923). Briefly: NVS_ENZ_hPTPN13: NovaScreen (NVS) Enzymatic Assay for human Protein Tyrosine Phosphatase Non-receptor Type 13 (PTPN13) (AID 2283205). The gist of the method:
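Screened first at a single 25 uM in duplicate; compounds passing the threshold (e.g. 30% inhibition) were rerun in concentration series, top 50 uM. Recombinant enzyme, fluorescent substrate, mobility-shift separation, 0.5 h read. Data fitted as inhibition relative to DMSO.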

The target in experiment [2] is human Sirtuin 2 (SIRT2), SIRT2 (gene 22933) (UniProt Q8IXJ6). Briefly: NVS_ENZ_hSIRT2: NovaScreen (NVS) Enzymatic Assay for human Sirtuin 2 (SIRT2) (AID 2283217). The gist of the method: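 Single-point duplicate screen at 25 uM, then concentration-response (max 50 uM) for chemicals passing threshold. Enzyme activity of recombinant human SIRT2 measured after 1 hr by fluorescence with mobility-shift separation of product; DMSO baseline.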

Experiment [3] addresses human Protein Tyrosine Phosphatase Non-receptor Type 6 (PTPN6), PTPN6 (gene 5777) (UniProt P29350). Briefly: NVS_ENZ_hPTPN6: NovaScreen (NVS) Enzymatic Assay for human Protein Tyrosine Phosphatase Non-receptor Type 6 (PTPN6) (AID 2283210). The gist of the method:
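Recombinant human PTPN6 from SF9 cells, enzyme activity followed by fluorescence after mobility-shift separation of substrate and product at 1.33 h. Chemicals first tested at a single 25 uM in duplicate, then confirmed across concentration series; loss of signal relative to DMSO.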

The target in experiment [4] is human Rho Associated Coiled-coil Containing Protein Kinase 1 (ROCK1), ROCK1 (gene 6093) (UniProt Q13464). Briefly: NVS_ENZ_hROCK1: NovaScreen (NVS) Enzymatic Assay for human Rho Associated Coiled-coil Containing Protein Kinase 1 (ROCK1) (AID 2283214). The gist of the method:
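Compounds first run in duplicate at 25 uM against recombinant human ROCK1, then followed in concentration series. Kinase activity was read 1 h post-dosing by fluorescence with mobility-shift separation, as signal loss relative to DMSO.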

Experiment [5] deals with Tyrosine-protein phosphatase non-receptor type 12 (Homo sapiens) (UniProt Q05209). Briefly: NVS_ENZ_hPTPN12: NovaScreen (NVS) Enzymatic Assay for human Protein Tyrosine Phosphatase Non-receptor Type 12 (PTPN12) (AID 2283204). The method, boiled down: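 Single-concentration duplicates (25 uM) preceded singleton concentration-response up to 50 uM for chemicals passing threshold. Cell-free recombinant PTPN12 activity was read 1.33 h after dosing via fluorescence after mobility-shift separation; loss of signal versus DMSO.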

Experiment [6] deals with human Protein Tyrosine Phosphatase Receptor Type B (PTPRB), PTPRB (gene 5787) (UniProt P23467). Briefly: NVS_ENZ_hPTPRB: NovaScreen (NVS) Enzymatic Assay for human Protein Tyrosine Phosphatase Receptor Type B (PTPRB) (AID 2283211). The method, boiled down:
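Recombinant human PTPRB with a fluorescent substrate, product separated by electrophoretic mobility shift; read 1 h after dosing. Primary screen in duplicate at 25 uM; actives then retested in concentration series; loss of signal versus DMSO.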

Experiment [7] addresses human Protein Tyrosine Phosphatase Receptor Type F (PTPRF), PTPRF (gene 5792) (UniProt P10586). Briefly: NVS_ENZ_hPTPRF: NovaScreen (NVS) Enzymatic Assay for human Protein Tyrosine Phosphatase Receptor Type F (PTPRF) (AID 2283213). The gist of the method: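 Cell-free fluorescence enzyme assay with recombinant protein and substrate; product separated by electrophoretic mobility shift. Read 1 h after dosing, single 25 uM duplicate screen, then concentration-response up to 50 uM; loss of signal vs DMSO.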

Experiment [8] has as its target human Protein Tyrosine Phosphatase Receptor Type M (PTPRM), PTPRM (gene 5797) (UniProt P28827). Briefly: NVS_ENZ_hPTPRM: NovaScreen (NVS) Enzymatic Assay for human Protein Tyrosine Phosphatase Receptor Type M (PTPRM) (AID 2283215). The method, boiled down: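 Read-out is fluorescence after electrophoretic separation of substrate and product, taken 1.33 h post-dosing with recombinant enzyme. Compounds screened at 25 uM in duplicate, then concentration series for actives; activity as signal loss relative to DMSO.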

In experiment [9] the target is Tyrosine-protein phosphatase non-receptor type 14 (Homo sapiens) (UniProt Q15678). Briefly: NVS_ENZ_hPTPN14: NovaScreen (NVS) Enzymatic Assay for human Protein Tyrosine Phosphatase Non-receptor Type 14 (PTPN14) (AID 2283206). The method, boiled down:
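Fluorescent substrate turnover by recombinant human PTPN14 was measured 0.5 h after compound addition, with substrate and product separated by mobility shift. Single-point screening at 25 uM, then concentration-response up to 50 uM for chemicals meeting threshold (e.g., 30% inhibition).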

Experiment [10] concerns the target human Protein Tyrosine Phosphatase Non-receptor Type 4 (PTPN4), PTPN4 (gene 5775) (UniProt P29074). Briefly: NVS_ENZ_hPTPN4: NovaScreen (NVS) Enzymatic Assay for human Protein Tyrosine Phosphatase Non-receptor Type 4 (PTPN4) (AID 2283208). As for the experimental part:
NVS_ENZ_hPTPN4 is a biochemical, single-readout assay that uses extracted gene-proteins from SF9 in a cell-free assay. Measurements were taken 1.33 hours after chemical dosing in a 384-well plate.NVS_ENZ_hPTPN4 is one of one assay component(s) measured or calculated from the NVS_ENZ_hPTPN4 assay. It is designed to make measurements of enzyme activity, a form of enzyme reporter, as detected with fluorescence intensity signals by Fluorescence and electrophoretic mobility shift technology.Data from the assay component NVS_ENZ_hPTPN4 was analyzed into 1 assay endpoint. This assay endpoint, NVS_ENZ_hPTPN4, was analyzed in the positive analysis fitting direction relative to DMSO as the negative control and baseline of activity. Using a type of enzyme reporter, loss-of-signal activity can be used to understand changes in the enzymatic activity as they relate to the gene PTPN4. Furthermore, this assay endpoint can be referred to as a primary readout, because this assay has produced multiple assay endpoints where this one serves a enzymatic activity function. To generalize the intended target to other relatable targets, this assay endpoint is annotated to the phosphatase intended target family, where the subfamily is non-receptor tyrosine phosphatase.
Binding assays used specific radioligands (tritiated, iodinated) with non-radioactive competitive displacement ligands in agonist or antagonist protocols (as indicated) and various reference compounds and inhibitors to titrate specific binding to receptors and transporters. Most enzyme assays (CYPs, kinases, phosphatases, proteases, HDACs) used recombinant protein and specific substrates (fluorescence mostly, some colorimetric and radioactive) and inhibitors, followed by a biochemical separation of substrate and product. All assays for the biochemical HTS were initially run in duplicate at a single concentration (10 uM for CYP450 assays and 25 uM for all others). Assay-chemical combinations meeting a pre-defined threshold (e.g., 30% inhibition and other criteria defined below) were then run in singleton concentration-response format with maximum concentration of 20 uM for CYPs and 50 uM for all others. Each assay was run with positive and negative controls, and concurrent controls on every plate. The follow-up (secondary) screen tested active chemical-pairs in concentration series, as well as a few additional assays not tested in the primary screen, some selected negative inactives, and several cases re-run in the concentration series for confirmatory purposes.

Sequence of human Protein Tyrosine Phosphatase Non-receptor Type 6 (PTPN6), PTPN6 (gene 5777) (P29350 whole entry, looked up): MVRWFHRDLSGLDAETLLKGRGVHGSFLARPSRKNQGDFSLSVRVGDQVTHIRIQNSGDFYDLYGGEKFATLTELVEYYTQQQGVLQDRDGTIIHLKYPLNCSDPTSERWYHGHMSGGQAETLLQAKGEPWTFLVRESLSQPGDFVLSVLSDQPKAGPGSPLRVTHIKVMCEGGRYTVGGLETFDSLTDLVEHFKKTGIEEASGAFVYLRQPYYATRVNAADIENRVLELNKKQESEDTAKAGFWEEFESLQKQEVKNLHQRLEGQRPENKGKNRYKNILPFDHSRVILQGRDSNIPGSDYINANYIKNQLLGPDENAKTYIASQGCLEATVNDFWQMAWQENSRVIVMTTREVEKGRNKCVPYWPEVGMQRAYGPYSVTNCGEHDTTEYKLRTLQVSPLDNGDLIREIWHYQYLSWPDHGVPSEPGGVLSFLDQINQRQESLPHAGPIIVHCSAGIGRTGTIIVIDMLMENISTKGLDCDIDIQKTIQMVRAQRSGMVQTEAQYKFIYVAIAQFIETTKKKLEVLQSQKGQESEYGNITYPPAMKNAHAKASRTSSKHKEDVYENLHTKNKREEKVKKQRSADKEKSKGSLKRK
Sequence of human Protein Tyrosine Phosphatase Receptor Type M (PTPRM), PTPRM (gene 5797) (P28827 whole entry, looked up): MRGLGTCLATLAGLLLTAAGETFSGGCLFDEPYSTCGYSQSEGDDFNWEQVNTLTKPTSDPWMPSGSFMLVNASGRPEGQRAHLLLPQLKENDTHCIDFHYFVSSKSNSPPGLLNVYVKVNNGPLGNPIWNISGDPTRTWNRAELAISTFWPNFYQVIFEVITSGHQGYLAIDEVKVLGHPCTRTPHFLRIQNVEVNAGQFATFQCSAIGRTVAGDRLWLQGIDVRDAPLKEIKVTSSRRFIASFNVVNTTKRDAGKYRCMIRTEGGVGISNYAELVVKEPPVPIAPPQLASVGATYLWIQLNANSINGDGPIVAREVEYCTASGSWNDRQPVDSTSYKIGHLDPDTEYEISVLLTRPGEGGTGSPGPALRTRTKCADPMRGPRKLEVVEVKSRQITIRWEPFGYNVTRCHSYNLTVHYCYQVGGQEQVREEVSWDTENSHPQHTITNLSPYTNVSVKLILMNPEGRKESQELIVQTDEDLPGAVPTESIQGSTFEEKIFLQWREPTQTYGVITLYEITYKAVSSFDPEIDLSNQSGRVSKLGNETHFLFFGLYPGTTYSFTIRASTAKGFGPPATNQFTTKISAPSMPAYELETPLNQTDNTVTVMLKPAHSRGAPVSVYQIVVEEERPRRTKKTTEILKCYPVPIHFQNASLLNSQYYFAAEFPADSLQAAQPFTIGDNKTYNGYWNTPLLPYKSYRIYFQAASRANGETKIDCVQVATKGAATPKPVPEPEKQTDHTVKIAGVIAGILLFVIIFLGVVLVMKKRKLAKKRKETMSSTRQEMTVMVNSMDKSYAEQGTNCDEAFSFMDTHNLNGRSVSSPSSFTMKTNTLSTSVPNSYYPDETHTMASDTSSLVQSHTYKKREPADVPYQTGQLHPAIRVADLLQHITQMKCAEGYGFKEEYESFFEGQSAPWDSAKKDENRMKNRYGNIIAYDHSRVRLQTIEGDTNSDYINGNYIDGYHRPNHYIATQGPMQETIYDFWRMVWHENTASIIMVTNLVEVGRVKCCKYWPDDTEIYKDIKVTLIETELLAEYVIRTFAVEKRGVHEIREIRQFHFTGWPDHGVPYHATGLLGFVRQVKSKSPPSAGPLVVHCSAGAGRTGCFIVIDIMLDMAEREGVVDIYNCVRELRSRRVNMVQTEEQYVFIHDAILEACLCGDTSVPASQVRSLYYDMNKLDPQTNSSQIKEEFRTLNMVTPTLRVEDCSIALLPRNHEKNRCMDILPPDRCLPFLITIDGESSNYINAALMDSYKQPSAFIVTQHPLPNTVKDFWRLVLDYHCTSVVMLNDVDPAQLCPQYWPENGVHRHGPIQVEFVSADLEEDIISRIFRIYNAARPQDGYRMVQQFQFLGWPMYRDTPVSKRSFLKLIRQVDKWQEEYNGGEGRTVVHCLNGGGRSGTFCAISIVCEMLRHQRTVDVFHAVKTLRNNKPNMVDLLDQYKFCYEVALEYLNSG
Sequence of human Protein Tyrosine Phosphatase Receptor Type B (PTPRB), PTPRB (gene 5787) (P23467 whole entry, looked up): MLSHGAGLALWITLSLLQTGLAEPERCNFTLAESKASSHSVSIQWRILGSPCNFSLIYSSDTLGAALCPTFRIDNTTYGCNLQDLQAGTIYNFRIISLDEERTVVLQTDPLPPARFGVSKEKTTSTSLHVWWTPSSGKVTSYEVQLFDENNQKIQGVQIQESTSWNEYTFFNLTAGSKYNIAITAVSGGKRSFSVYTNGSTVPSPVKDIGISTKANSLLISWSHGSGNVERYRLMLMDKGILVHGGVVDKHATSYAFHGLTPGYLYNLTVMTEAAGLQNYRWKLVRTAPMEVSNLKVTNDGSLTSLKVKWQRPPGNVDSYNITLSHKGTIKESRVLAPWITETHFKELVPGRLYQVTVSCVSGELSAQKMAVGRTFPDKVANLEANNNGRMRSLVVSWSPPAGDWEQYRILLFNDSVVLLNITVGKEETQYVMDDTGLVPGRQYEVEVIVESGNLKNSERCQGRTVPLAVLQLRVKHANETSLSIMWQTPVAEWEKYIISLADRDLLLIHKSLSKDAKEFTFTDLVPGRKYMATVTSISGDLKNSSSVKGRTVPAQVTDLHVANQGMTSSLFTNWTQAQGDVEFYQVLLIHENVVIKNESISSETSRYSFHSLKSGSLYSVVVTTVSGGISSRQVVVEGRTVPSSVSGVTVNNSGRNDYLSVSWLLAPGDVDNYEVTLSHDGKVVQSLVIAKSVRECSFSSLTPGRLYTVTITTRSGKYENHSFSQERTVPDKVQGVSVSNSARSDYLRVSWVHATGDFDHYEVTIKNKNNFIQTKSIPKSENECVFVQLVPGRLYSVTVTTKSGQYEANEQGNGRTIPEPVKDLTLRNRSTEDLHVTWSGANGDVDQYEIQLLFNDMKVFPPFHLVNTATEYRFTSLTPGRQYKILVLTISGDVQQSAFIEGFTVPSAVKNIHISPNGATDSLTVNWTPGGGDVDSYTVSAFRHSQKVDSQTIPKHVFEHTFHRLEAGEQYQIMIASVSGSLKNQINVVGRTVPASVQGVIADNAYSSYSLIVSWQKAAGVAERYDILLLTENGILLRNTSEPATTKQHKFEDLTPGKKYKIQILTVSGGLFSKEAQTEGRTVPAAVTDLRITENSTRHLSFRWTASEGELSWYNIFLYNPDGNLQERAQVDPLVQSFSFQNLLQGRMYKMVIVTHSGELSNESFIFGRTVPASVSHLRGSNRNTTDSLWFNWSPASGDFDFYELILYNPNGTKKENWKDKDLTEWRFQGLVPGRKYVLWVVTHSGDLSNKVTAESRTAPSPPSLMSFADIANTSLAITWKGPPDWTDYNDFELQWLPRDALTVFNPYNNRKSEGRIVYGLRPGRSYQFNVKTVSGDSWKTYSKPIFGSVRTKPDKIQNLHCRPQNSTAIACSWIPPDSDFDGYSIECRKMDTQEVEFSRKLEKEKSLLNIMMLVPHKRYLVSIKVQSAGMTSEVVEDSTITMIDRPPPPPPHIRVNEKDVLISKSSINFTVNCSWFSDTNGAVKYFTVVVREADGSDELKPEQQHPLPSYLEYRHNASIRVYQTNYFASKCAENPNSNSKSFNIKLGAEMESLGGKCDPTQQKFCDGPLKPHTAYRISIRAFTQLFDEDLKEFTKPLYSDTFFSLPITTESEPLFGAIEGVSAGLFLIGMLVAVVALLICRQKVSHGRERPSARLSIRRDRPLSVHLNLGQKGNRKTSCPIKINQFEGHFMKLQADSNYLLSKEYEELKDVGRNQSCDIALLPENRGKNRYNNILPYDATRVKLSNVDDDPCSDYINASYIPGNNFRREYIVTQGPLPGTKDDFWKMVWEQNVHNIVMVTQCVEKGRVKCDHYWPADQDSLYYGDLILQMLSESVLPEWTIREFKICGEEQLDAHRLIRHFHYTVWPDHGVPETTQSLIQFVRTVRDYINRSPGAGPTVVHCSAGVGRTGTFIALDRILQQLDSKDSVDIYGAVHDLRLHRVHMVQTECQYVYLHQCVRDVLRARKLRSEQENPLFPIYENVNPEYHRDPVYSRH
Sequence of human Sirtuin 2 (SIRT2), SIRT2 (gene 22933) (Q8IXJ6 whole entry, looked up): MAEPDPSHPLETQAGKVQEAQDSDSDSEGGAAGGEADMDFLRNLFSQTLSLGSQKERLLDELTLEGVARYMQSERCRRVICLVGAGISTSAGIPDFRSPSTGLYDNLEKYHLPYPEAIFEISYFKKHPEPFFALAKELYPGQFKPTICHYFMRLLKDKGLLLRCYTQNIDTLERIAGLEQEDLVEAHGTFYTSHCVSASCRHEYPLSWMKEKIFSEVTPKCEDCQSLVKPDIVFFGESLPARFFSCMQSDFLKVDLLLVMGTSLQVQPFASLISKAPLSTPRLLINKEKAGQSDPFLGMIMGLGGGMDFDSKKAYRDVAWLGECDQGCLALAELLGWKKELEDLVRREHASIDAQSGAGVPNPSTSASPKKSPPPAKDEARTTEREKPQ

Consider `CNS(=O)(=O)c1cc(C(=O)N2CCC(CCN3C4CCC3CC(n3c(C)nc5ccccc53)C4)(c3cccc(F)c3)CC2)c(Cl)cc1F` (centres undefined), for which the outcome in experiment [1] and in [2] was inactive.

Turning to `CN(C)c1ccc(Cc2ccc(N(C)C)cc2)cc1`, the outcome in experiment [3] was inactive.

On to `CC(C)CCCCCCCOC(=O)CCCCC(=O)OCCCCCCCC(C)C`, for which, in experiment [3], the call was inactive.

As usually defined, the AC50 is the midpoint of the concentration-response curve, whichever way the signal moves. For `COc1ccc2sc(C(=O)Nc3nnn[nH]3)c(OC(C)C)c2c1`, the half-maximal activity concentration (AC50) in experiment [4] was 7.67 µM (active).

On to `CC[C@H](C)C(=O)O[C@H]1C[C@@H](C)C=C2C=C[C@H](C)[C@H](CC[C@@H]3C[C@@H](O)CC(=O)O3)[C@H]21`, for which the result in experiment [2] was inactive.

Turning to `CN(C)c1ccc(N=NS(=O)(=O)O)cc1`, the values for the AC50 in experiment [5] and in experiment [1] were 12.5 µM (active) and 16.4 µM (active), respectively. In addition, the compound was called inactive in [6], in experiment [7] and in [8].

Regarding `CC(=O)OCCC(C)C`, the call in [2] was inactive.

With `COCCOCCOCCOC`, the call in [4] was inactive.

As to `Nc1ccc(Nc2ccccc2)cc1`, in experiment [8], the half-maximal activity concentration (AC50) is 15.8 µM (active).

Turning to `CC(C)c1cccc(C(C)C)c1N1C(=O)c2ccc(O)cc2C1=O`, the outcome in experiment [5], in experiment [9] and in experiment [6] was inactive.

In the case of `Cc1[nH]cnc1C[C@H]1CCc2c(C)c3ccccc3n2C1=O`, the outcome in experiment [5] was inactive.

Regarding `NC(=O)NO`, the compound was called inactive in experiment [3].

For `Nc1nc2ncc(CNc3ccc(C(=O)N[C@@H](CCC(=O)O)C(=O)O)cc3)nc2c(=O)[nH]1`, the values for the half-maximal activity concentration (AC50) in experiment [9] and in experiment [10] were 14.9 µM (active) and 41.9 µM (active), respectively.

With `O=C(O)CCN(C1(C(=O)NO)CCCC1)S(=O)(=O)c1ccc(Oc2ccc(F)cc2)cc1`, in [4], the compound was called inactive.

Consider `Cc1c(-c2cccnc2)c2ccccc2n1CCCCC(=O)O`, for which the call in [2] was inactive.

Regarding `O=C(O)c1cccc(Oc2ccccc2)c1`, the outcome in experiment [5], in experiment [10], in [6], in experiment [7] and in [8] was inactive. In addition, the AC50 in experiment [1] is 0.119 µM (active).
